Where “and” joins values, the source holds several entries; their conditions need not be identical. Identical values can stand only once. Results filed as inconclusive are left out. Some compounds were tested as several samples or in several runs, with calls that do not always agree. Calls of active or inactive are those of the source. Unless noted, the call rests on the fitted dose curve; in most records, active means well fitted curve in the direction sought with a large enough effect in the repeat runs; inconclusive means weak or mixed curves; inactive means no such curve, though single readings can be large; an effect the other way counts as inactive or inconclusive.
Experiments:
[1] = qHTS assay to identify small molecule agonists of H2AX (AID 1224845; active means well fitted activation curve with a large enough effect in the signal ratio in the repeat runs, not every such curve was filed as active; the % refers to the signal ratio)
Method in brief: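 Wild-type CHO-K1 cells, plated overnight, exposed 3hr at 37C to 15 concentrations (0.76% DMSO final). Lysed, then HTRF anti-pH2AX (S139) cryptate and anti-H2AX-d2 antibodies, 24 hr room temperature; 665/620 nm emission read.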

[2] = qHTS assay to identify small molecule agonists of the hypoxia (HIF-1) signaling pathway (AID 1224846; active means well fitted activation curve with a large enough effect in the signal ratio in the repeat runs, not every such curve was filed as active; the % refers to the signal ratio)
Method in brief: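 ME-180 HRE-bla reporter cells; compounds in DMSO, 17 h at 37C; read-out beta-lactamase via CCF4-AM FRET.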

[3] = qHTS assay to identify small molecule agonists of H2AX - cell viability counter screen (AID 1224847; calls by dose curve; further: top concentration of the series differs between compounds; nearly all actives have a fitted effect of over 30% in size)
Method in brief: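 CHO-K1 cells plated overnight at 37C, then exposed 3 h at 37C to compounds at 15 concentrations (0.76% DMSO final). Viability by CellTiter-Glo luminescence after 30 min at room temperature.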

[4] = qHTS RealTime-Glo MT Cell Viability Assay in HepG2 cells - 24 hour (AID 1224867); further: nearly all actives have a fitted effect of over 50% in size
Method in brief: (§1)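 Tox21 10K library screened in qHTS format on HepG2 cells carrying RealTime-Glo reagents. Compounds were added after a 5 h preincubation, and the luminescent signal from continuous culture was measured repeatedly during 40 h treatment.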

[5] = qHTS RealTime-Glo MT Cell Viability Assay in HEK293 cells - 32 hour (AID 1224868); further: nearly all actives have a fitted effect of over 50% in size; further: potency means the concentration at half of the fitted maximal effect
Method in brief: (§2)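 Luminescence generated by NanoLuc from substrate produced by living HEK293 cells served as the viability signal. Each value reflects the reading at its stated time point during continuous 40 h compound exposure at 37 C.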

[6] = A CellTox Green Cytotoxicity Assay to monitor cytotoxicity in HEK293 cells - 0 hour (AID 1224869); further: nearly all actives have a fitted effect of over 50% in size
Method in brief: (§3)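 Real-time, in one plate: 600 HEK293 cells/well with dead-cell DNA dye, pinned compound after 5 h, 37 C incubation over 40 h; viable cells give no appreciable fluorescence.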

[7] = qHTS RealTime-Glo MT Cell Viability Assay in HepG2 cells - 40 hour (AID 1224870); further: nearly all actives have a fitted effect of over 50% in size
Method in brief: (§4)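 HepG2 cells (600/well) mixed with RealTime-Glo MT reagent, settled 5 h at 37 C/5% CO2 before compound addition. Nonlytic NanoLuc luminescence from viable-cell prosubstrate reduction read repeatedly during 40 h treatment at 37 C.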

[8] = A CellTox Green Cytotoxicity Assay to monitor cytotoxicity in HEK293 cells - 40 hour (AID 1224871); further: nearly all actives have a fitted effect of over 45% in size
Method in brief: as §3

[9] = qHTS RealTime-Glo MT Cell Viability Assay in HEK293 cells - 16 hour (AID 1224872); further: nearly all actives have a fitted effect of over 50% in size; further: potency means the concentration at half of the fitted maximal effect
Method in brief: as §2

[10] = qHTS RealTime-Glo MT Cell Viability Assay in HepG2 cells - 8 hour (AID 1224873); further: nearly all actives have a fitted effect of over 55% in size
Method in brief: as §4

[11] = qHTS RealTime-Glo MT Cell Viability Assay in HEK293 cells - 40 hour (AID 1224874); conditions: RealTime-Glo luminescence; max response: stronger effect = lower value; further: nearly all actives have a fitted effect of over 50% in size; further: potency means the concentration at half of the fitted maximal effect
Method in brief: (§5)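 Kinetic, non-lysing viability readout. Seed HEK293 (600/well) with reagent, incubate 5 h at 37 C/5% CO2, pin 23 nL compound in DMSO, incubate at 37 C, read luminescence at 0, 8, 16, 24, 32, 40 h.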

[12] = A CellTox Green Cytotoxicity Assay to monitor cytotoxicity in HEK293 cells - 24 hour (AID 1224875); further: nearly all actives have a fitted effect of over 45% in size
Method in brief: as §3

[13] = A CellTox Green Cytotoxicity Assay to monitor cytotoxicity in HepG2 cells - 16 hour (AID 1224876); further: nearly all actives have a fitted effect of over 45% in size
Method in brief: (§6)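 Cytotoxicity was tracked as dead-cell DNA fluorescence in HepG2 cells treated with test compounds at 37 C; each time-point value comes from one kinetic series spanning 0, 8, 16, 24, 32 and 40 h.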

[14] = A CellTox Green Cytotoxicity Assay to monitor cytotoxicity in HepG2 cells - 24 hour (AID 1224878); further: nearly all actives have a fitted effect of over 45% in size
Method in brief: as §6

[15] = A CellTox Green Cytotoxicity Assay to monitor cytotoxicity in HepG2 cells - 40 hour (AID 1224879); further: nearly all actives have a fitted effect of over 40% in size
Method in brief: as §6

[16] = qHTS RealTime-Glo MT Cell Viability Assay in HEK293 cells - 0 hour (AID 1224880)
Method in brief: as §5

[17] = A CellTox Green Cytotoxicity Assay to monitor cytotoxicity in HEK293 cells - 32 hour (AID 1224881); further: nearly all actives have a fitted effect of over 40% in size
Method in brief: as §3

[18] = qHTS assay to identify small molecule antagonists of the estrogen related receptor (ERR) signaling pathway from Tox21 library (AID 1224848); further: nearly all actives have a fitted effect of over 50% in size; further: potency means the concentration at half of the fitted maximal effect
Method in brief: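 Quantitative high-throughput format: ERR reporter cells (2,000/well) pre-incubated 6 h, treated 18 h at 37 C with compounds in DMSO alongside positive and negative controls, then read by ONE-Glo luminescence.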

[19] = qHTS assay to identify small molecule agonists of the estrogen related receptor (ERR) signaling pathway from Tox21 library (AID 1224849; calls by dose curve; further: nearly all actives have a fitted effect of over 15% in size); conditions: ERR reporter cell line, ONE-Glo luciferase, 18 h; at 92.4 µM (top of the series)
Method in brief: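 Luciferase activity in ERR pathway reporter cells served as the agonist readout; exposure lasted 18 h at 37 C, with ONE-Glo detection after 30 min at room temperature.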

[20] = qHTS RealTime-Glo MT Cell Viability Assay in HepG2 cells - 32 hour (AID 1224877); further: nearly all actives have a fitted effect of over 55% in size
Method in brief: as §1
On the % scale 0 is the no-effect control and ±100 the full control effect.

CNC(=S)S
inactive: Potency [1] | outcome [2] | Potency [3] | Potency [4] | Potency [5] | Potency [6] | Potency [7] | Potency [8] | Potency [9] | Potency [10] | max response [11] 24.9% and 0.0192% | Potency [12] | Potency [13] | Potency [14] | Potency [15] | Potency [16] | Potency [17]

CC(C)(c1ccc(OCC2CO2)cc1)c1ccc(OCC2CO2)cc1 (stereo not drawn)
inactive: Potency [1] | outcome [2] | Potency [3] | activity change, positive = activation [19] -61.1% and -21.3% | Potency [4] | Potency [5] | Potency [6] | Potency [8] | Potency [9] | Potency [10] | max response [11] -0.153% | Potency [12] | Potency [13] | Potency [14] | Potency [15] | Potency [16]
active: Potency [18] 61.9 µM

O=C1Nc2ccc(Cl)cc2C(c2ccccc2)=NC1O (stereo not drawn)
inactive: Potency [1] | outcome [2] | Potency [3] | Potency [18] | activity change, positive = activation [19] -20.3% and -12.2% | Potency [4] | Potency [6] | Potency [7] | Potency [8] | Potency [10] | max response [11] -19.7% | Potency [12] | Potency [13] | Potency [20] | Potency [14] | Potency [15] | Potency [16]

CS(=O)(=O)NC(=O)c1cc(Oc2ccc(C(F)(F)F)cc2Cl)ccc1[N+](=O)[O-]
inactive: Potency [1] | outcome [2] | Potency [3] | Potency [4] | Potency [5] | Potency [6] | Potency [7] | Potency [8] | Potency [9] | Potency [10] | Potency [12] | Potency [13] | Potency [20] | Potency [14] | Potency [15] | Potency [16]

ClC(Cl)(Cl)Br
inactive: Potency [1] | outcome [2] | Potency [3] | Potency [4] | Potency [5] | Potency [6] | Potency [7] | Potency [8] | Potency [9] | Potency [10] | Potency [12] | Potency [13] | Potency [20] | Potency [14] | Potency [15] | Potency [16] | Potency [17]

CN(C)c1ccccc1
inactive: Potency [1] | outcome [2] | Potency [3] | Potency [18] | activity change, positive = activation [19] -1.62% and 6.09% | Potency [4] | Potency [5] | Potency [6] | Potency [8] | Potency [9] | Potency [10] | max response [11] 0.0564% and 11.3% | Potency [12] | Potency [13] | Potency [14] | Potency [15] | Potency [16] | Potency [17]

CSc1nc(NC(C)C)nc(NC(C)C)n1
inactive: Potency [1] | outcome [2] | Potency [3] | Potency [18] | activity change, positive = activation [19] -11% and -12.6% | Potency [4] | Potency [6] | Potency [7] | Potency [8] | Potency [9] | Potency [10] | max response [11] -22.1% | Potency [12] | Potency [13] | Potency [20] | Potency [14] | Potency [15] | Potency [16] | Potency [17]

CC(C)Nc1nc(Cl)nc(NC(C)C)n1
inactive: Potency [1] | outcome [2] | Potency [3] | Potency [18] | activity change, positive = activation [19] 1.71% and -9.11% | Potency [4] | Potency [5] | Potency [6] | Potency [8] | Potency [9] | Potency [10] | max response [11] -12.4% and -17.3% | Potency [12] | Potency [13] | Potency [14] | Potency [15] | Potency [16] | Potency [17]

CN(C)P(=O)(N(C)C)N(C)C
inactive: Potency [1] | outcome [2] | Potency [3] | Potency [18] | activity change, positive = activation [19] 5.26% and 10.2% | Potency [4] | Potency [5] | Potency [6] | Potency [8] | Potency [9] | Potency [10] | max response [11] 3.42% and 6.93% | Potency [12] | Potency [13] | Potency [14] | Potency [15] | Potency [16] | Potency [17]

N#CC(c1ccccc1)c1ccccc1
inactive: Potency [1] | outcome [2] | Potency [3] | Potency [18] | activity change, positive = activation [19] -14.8% and -8.2% | Potency [4] | Potency [5] | Potency [6] | Potency [8] | Potency [9] | Potency [10] | max response [11] -11% | Potency [12] | Potency [13] | Potency [20] | Potency [14] | Potency [15] | Potency [16]

C=C(C)C#N
inactive: Potency [1] | outcome [2] | Potency [3] | Potency [4] | Potency [6] | Potency [7] | Potency [8] | Potency [10] | max response [11] 3.27% | Potency [12] | Potency [13] | Potency [14] | Potency [15] | Potency [16] | Potency [17]
active: Potency [11] 5.49 µM
inactive and 5.49 µM (active): Potency [5]
inactive and 21.9 µM (active): Potency [9]

CCCCOCCOC(C)=O
inactive: Potency [1] | outcome [2] | Potency [3] | Potency [18] | activity change, positive = activation [19] 1.87% and 10.2% | Potency [4] | Potency [5] | Potency [6] | Potency [7] | Potency [8] | Potency [9] | Potency [10] | max response [11] 4.03% and 1.95% | Potency [12] | Potency [13] | Potency [20] | Potency [14] | Potency [15] | Potency [16] | Potency [17]

— PubChem BioAssay (Tox21)
